Reference: PubChem BioAssay (NCI)
About 83,000 compounds went through this panel and 20% of them were active in at least one assay; those are over-represented in the sample as a whole.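 Activity criterion: percent growth below 10, measured after cells in 96-well plates were exposed to a single compound concentration for 48 hours.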 The source made the active and inactive calls.

What was measured:
Test in all cases: NCI-60 one-dose screen, 48 h (100 = growth as untreated, 0 = no growth, -100 = all killed)
HCT-15 colon = conditions: 10 µM unless noted
HT29 colon = conditions: 10 µM unless noted
SNB-75 CNS = conditions: 10 µM unless noted
SNB-19 CNS = conditions: 10 µM unless noted
U251 CNS = conditions: 10 µM unless noted
PC-3 prostate = conditions: 10 µM unless noted
SK-MEL-5 melanoma = conditions: 10 µM unless noted
UACC-62 melanoma = conditions: 10 µM unless noted
LOX IMVI melanoma = conditions: 10 µM
SK-MEL-28 melanoma = conditions: 10 µM unless noted
SK-MEL-2 melanoma = conditions: 10 µM unless noted
EKVX NSCLC = conditions: 10 µM unless noted
SN12C renal = conditions: 10 µM unless noted
UO-31 renal = conditions: 10 µM unless noted
TK-10 renal = conditions: 10 µM unless noted
ACHN renal = conditions: 10 µM unless noted
CAKI-1 renal = conditions: 10 µM unless noted
A498 renal = conditions: 10 µM unless noted
CCRF-CEM leukemia = conditions: 10 µM unless noted
MOLT-4 leukemia = conditions: 10 µM unless noted

Structure (SMILES)	growth (HCT-15 colon)	growth (HT29 colon)	growth (SNB-75 CNS)	growth (SNB-19 CNS)	growth (U251 CNS)	growth (PC-3 prostate)	growth (SK-MEL-5 melanoma)	growth (UACC-62 melanoma)	growth (LOX IMVI melanoma)	growth (SK-MEL-28 melanoma)	growth (SK-MEL-2 melanoma)	growth (EKVX NSCLC)	growth (SN12C renal)	growth (UO-31 renal)	growth (TK-10 renal)	growth (ACHN renal)	growth (CAKI-1 renal)	growth (A498 renal)	growth (CCRF-CEM leukemia)	growth (MOLT-4 leukemia)
O=C1C=C(c2ccccc2)C(O)(c2ccccc2)C1 (stereo not given)	132% (inactive)	97.8% (inactive)	77.6% (inactive)	135% (inactive)	106% (inactive)	92.8% (inactive)	106% (inactive)	92.3% (inactive)	93.6% (inactive)	108% (inactive)	103% (inactive)	89.8% (inactive)	99.7% (inactive)	83.5% (inactive)	99.6% (inactive)	96% (inactive)	89.9% (inactive)	105% (inactive)	100% (inactive)	95.4% (inactive)
CCOC(=O)c1ccc(NC(=O)Nc2nccs2)cc1	4.65% (active)	-25.6% (active)	61.5% (inactive)	11.6% (inactive)	12.5% (inactive)	22.8% (inactive)	-67.3% (active)	31.8% (inactive)	11.9% (inactive)	40.9% (inactive)	-38.4% (active)	55.5% (inactive)	24.7% (inactive)	14.8% (inactive)	31.6% (inactive)	9.97% (active)	22.2% (inactive)	7.68% (active)	-0.276% (active)	-2.7% (active)
CCN(CC)CCCC(C)NC(=S)N/N=C(\C)c1ccccn1 (stereo not given)	32.7% (inactive)	35.8% (inactive)	61.9% (inactive)	45.7% (inactive)	37.2% (inactive)	41.1% (inactive)	37.8% (inactive)	22.3% (inactive)	39.3% (inactive)	67.5% (inactive)	83.6% (inactive)	47.7% (inactive)	35.9% (inactive)	14.8% (inactive)	48.4% (inactive)	31.4% (inactive)	20.1% (inactive)	72.1% (inactive)	29.8% (inactive)	9.05% (active)
Oc1cccnc1CN1CCCC1	95.3% (inactive)	108% (inactive)	96.1% (inactive)	104% (inactive)	94.8% (inactive)	89.7% (inactive)	99.8% (inactive)	102% (inactive)	96.6% (inactive)	107% (inactive)	108% (inactive)	106% (inactive)	97.6% (inactive)	92.1% (inactive)	111% (inactive)	105% (inactive)	97% (inactive)	108% (inactive)	101% (inactive)	94.2% (inactive)
O=C(O)CC1=CCCCC1	98.1% (inactive)	105% (inactive)	89.6% (inactive)	97.2% (inactive)	105% (inactive)	96% (inactive)	101% (inactive)	98% (inactive)	94.5% (inactive)	95.5% (inactive)	119% (inactive)	97.5% (inactive)	104% (inactive)	89.1% (inactive)	108% (inactive)	91.1% (inactive)	97.7% (inactive)	74.8% (inactive)	96.9% (inactive)	97.5% (inactive)
CN1C(=O)NC(c2ccc(Cl)cc2)(c2ccc(Cl)cc2)C1=O	106% (inactive)	93% (inactive)	84.2% (inactive)	105% (inactive)	94.9% (inactive)	84.6% (inactive)	98.9% (inactive)	83.8% (inactive)	96.2% (inactive)	102% (inactive)	80.6% (inactive)	91.5% (inactive)	103% (inactive)	61.5% (inactive)	129% (inactive)	108% (inactive)	92.9% (inactive)	110% (inactive)	-30.3% (active)	89.1% (inactive)
CN=S(=O)(OCCCCCOS(=O)(=NC)c1ccc(C)cc1)c1ccc(C)cc1 (stereo not given)	108% (inactive)	95.8% (inactive)	77.1% (inactive)	97.3% (inactive)	93.8% (inactive)	75.6% (inactive)	93.8% (inactive)	86.5% (inactive)	88.1% (inactive)	93.5% (inactive)	94% (inactive)	95.4% (inactive)	95.1% (inactive)	49.4% (inactive)	118% (inactive)	77.2% (inactive)	74.6% (inactive)	87.6% (inactive)	39.6% (inactive)	78.6% (inactive)
CCOc1ccncc1[N+](=O)[O-]	110% (inactive)	107% (inactive)	101% (inactive)	125% (inactive)	96.9% (inactive)	106% (inactive)	106% (inactive)	100% (inactive)	99.6% (inactive)	102% (inactive)	104% (inactive)	104% (inactive)	110% (inactive)	99.9% (inactive)	104% (inactive)	115% (inactive)	103% (inactive)	121% (inactive)	109% (inactive)	102% (inactive)
CCOC(=O)C(COS(C)(=O)=O)(COS(C)(=O)=O)C(=O)OCC	107% (inactive)	108% (inactive)	99.4% (inactive)	106% (inactive)	101% (inactive)	98.5% (inactive)	109% (inactive)	103% (inactive)	98.3% (inactive)	105% (inactive)	114% (inactive)	102% (inactive)	104% (inactive)	95.7% (inactive)	111% (inactive)	103% (inactive)	100% (inactive)	97.5% (inactive)	105% (inactive)	96.3% (inactive)
CCCCCCCCCCCCCC/C=C\C(CC(=O)O)C(=O)O (stereo not given)	107% (inactive)	103% (inactive)	90.1% (inactive)	103% (inactive)	107% (inactive)	96.2% (inactive)	104% (inactive)	100% (inactive)	110% (inactive)	108% (inactive)	110% (inactive)	140% (inactive)	100% (inactive)	95.9% (inactive)	111% (inactive)	110% (inactive)	129% (inactive)	95.2% (inactive)	4.62% (active)	115% (inactive)
CN(C(=S)S(=O)(=O)C12CC3CC(CC(C3)C1)C2)c1ccccc1	83.7% (inactive)	105% (inactive)	98.9% (inactive)	102% (inactive)	108% (inactive)	82.8% (inactive)	101% (inactive)	91.8% (inactive)	81.1% (inactive)	107% (inactive)	69.2% (inactive)	104% (inactive)	90.4% (inactive)	71.5% (inactive)	107% (inactive)	93.9% (inactive)	81.8% (inactive)	98.6% (inactive)	15.9% (inactive)	11.9% (inactive)
O=C(O)Cc1ccccn1	99.7% (inactive)	103% (inactive)	103% (inactive)	101% (inactive)	99% (inactive)	102% (inactive)	104% (inactive)	106% (inactive)	113% (inactive)	106% (inactive)	106% (inactive)	109% (inactive)	112% (inactive)	95.1% (inactive)	105% (inactive)	105% (inactive)	93.9% (inactive)	94.4% (inactive)	101% (inactive)	89.3% (inactive)
CN1CCCN(C(c2ccccc2)c2ccc(Cl)cc2)CC1 (stereo not given)	85.9% (inactive)	86.6% (inactive)	59% (inactive)	117% (inactive)	97.2% (inactive)	86.5% (inactive)	94.8% (inactive)	106% (inactive)	89.4% (inactive)	103% (inactive)	117% (inactive)	94.8% (inactive)	101% (inactive)	76.3% (inactive)	78.3% (inactive)	98.7% (inactive)	77.5% (inactive)	56.1% (inactive)	103% (inactive)	89.5% (inactive)
CC1(C)CC(=O)C=C(N)C1	102% (inactive)	96.1% (inactive)	76.1% (inactive)	105% (inactive)	98.8% (inactive)	93% (inactive)	131% (inactive)	98.5% (inactive)	98.1% (inactive)	104% (inactive)	98.4% (inactive)	60.3% (inactive)	99.3% (inactive)	85.7% (inactive)	99.2% (inactive)	107% (inactive)	85.1% (inactive)	85.1% (inactive)	124% (inactive)	59.5% (inactive)
CCOP(=O)(OCC)/C(=C\N1C(=O)CC(=O)NC1=S)C(=O)OC	102% (inactive)	111% (inactive)	90.2% (inactive)	98.6% (inactive)	94.7% (inactive)	97.8% (inactive)	99% (inactive)	98.6% (inactive)	98.6% (inactive)	107% (inactive)	118% (inactive)	98.9% (inactive)	101% (inactive)	90% (inactive)	112% (inactive)	99.5% (inactive)	97.4% (inactive)	87.7% (inactive)	103% (inactive)	100% (inactive)
Nc1ncnc2c1ncn2C1OC(CO)C2OC21 (stereo not given)	108% (inactive)	101% (inactive)	106% (inactive)	118% (inactive)	95.7% (inactive)	95.8% (inactive)	101% (inactive)	100% (inactive)	99.2% (inactive)	111% (inactive)	95.2% (inactive)	105% (inactive)	95.7% (inactive)	100% (inactive)	99% (inactive)	116% (inactive)	106% (inactive)	85.4% (inactive)	105% (inactive)	111% (inactive)
